# Screen size: about 5,500 compounds; about 2,000 (36%) were called active. About 18% were inconclusive and are not listed. Some of the results follow. Unmarked numbers belong to inactive results. Cut-off read from the data, not from the text of the source: active = normalized growth mostly below about 0.91 (no sharp cut-off); inconclusive = no clear call, values can overlap the other calls; inactive = mostly above about 0.92.
# Experiment: chemical genetic growth profiling, strain panel (AID 1159580);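 note: tested at 20 µM; growth read once vehicle control cultures reached saturation at 30 °C; 1 = growth at the plate median or of vehicle wells; lower values mean less growth of the strain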
# Settings: growth OD
structure (smiles),measurement,setting,value
COc1cc2ccc(=O)oc2c2ccoc12,normalized growth,"S. cerevisiae deletion strains, locus YJR066W, strain TOR1, hits give low values",0.965
same,normalized growth,"S. cerevisiae deletion strains, locus YKL009W, strain mrt4, hits give low values",0.902
same,normalized growth,"S. cerevisiae deletion strains, locus YKL068W, hits give low values",0.999
same,normalized growth,"S. cerevisiae deletion strains, locus YKL085W, strain MDH1 (second series), hits give low values",0.999
same,normalized growth,"S. cerevisiae deletion strains, locus YKL085W, strain MDH1, hits give low values",0.999
same,normalized growth,"S. cerevisiae deletion strains, locus YKL160W, strain elf1, hits give low values",0.894 (active)
same,normalized growth,"S. cerevisiae deletion strains, locus YKR001C, strain vps1, hits give low values",0.901
same,normalized growth,"S. cerevisiae deletion strains, locus YKR026C, strain gcn3, hits give low values",0.999
same,normalized growth,"S. cerevisiae deletion strains, locus YKR091W, strain srl3, hits give low values",0.998
same,normalized growth,"S. cerevisiae deletion strains, locus YLL001W, strain dnm1, hits give low values",0.87 (active)
same,normalized growth,"S. cerevisiae deletion strains, locus YLL026W, hits give low values",0.982
same,normalized growth,"S. cerevisiae deletion strains, locus YLL041C, strain sdh2, hits give low values",0.991
same,normalized growth,"S. cerevisiae deletion strains, locus YLR027C, strain aat2, hits give low values",0.911 (active)
same,normalized growth,"S. cerevisiae deletion strains, locus YLR039C, strain RIC1, hits give low values",1.09
same,normalized growth,"S. cerevisiae deletion strains, locus YLR058C, strain SHM2, hits give low values",0.987
same,normalized growth,"S. cerevisiae deletion strains, locus YLR102C, strain apc9, hits give low values",1.01
same,normalized growth,"S. cerevisiae deletion strains, locus YLR113W, strain HOG1, hits give low values",1.09
same,normalized growth,"S. cerevisiae deletion strains, locus YLR221C, strain rsa3, hits give low values",0.873 (active)
same,normalized growth,"S. cerevisiae deletion strains, locus YLR258W, strain gsy2, hits give low values",0.87 (active)
same,normalized growth,"S. cerevisiae deletion strains, locus YLR262C, strain YPT6 (second series), hits give low values",0.948
same,normalized growth,"S. cerevisiae deletion strains, locus YLR262C, strain YPT6, hits give low values",1.06
same,normalized growth,"S. cerevisiae deletion strains, locus YLR268W, strain sec22, hits give low values",0.97
same,normalized growth,"S. cerevisiae deletion strains, locus YLR320W, strain mms22, hits give low values",0.752 (active)
same,normalized growth,"S. cerevisiae deletion strains, locus YLR342W, strain FKS1, hits give low values",1.01
same,normalized growth,"S. cerevisiae deletion strains, locus YLR357W, strain rsc2, hits give low values",1.16 [resistant] (active)
same,normalized growth,"S. cerevisiae deletion strains, locus YLR370C, strain arc18, hits give low values",0.982
same,normalized growth,"S. cerevisiae deletion strains, locus YLR371W, strain rom2, hits give low values",0.947
same,normalized growth,"S. cerevisiae deletion strains, locus YLR384C, strain iki3, hits give low values",0.986
same,normalized growth,"S. cerevisiae deletion strains, locus YLR418C, strain cdc73, hits give low values",0.918
same,normalized growth,"S. cerevisiae deletion strains, locus YML016C, strain PPZ1, hits give low values",0.991
same,normalized growth,"S. cerevisiae deletion strains, locus YML032C, strain rad52, hits give low values",0.737 (active)
same,normalized growth,"S. cerevisiae deletion strains, locus YML120C, strain ndi1, hits give low values",0.844 (active)
same,normalized growth,"S. cerevisiae deletion strains, locus YML124C, strain tub3, hits give low values",1
same,normalized growth,"S. cerevisiae deletion strains, locus YMR058W, strain fet3, hits give low values",0.941
same,normalized growth,"S. cerevisiae deletion strains, locus YMR078C, strain ctf18, hits give low values",0.977
same,normalized growth,"S. cerevisiae deletion strains, locus YMR125W, strain sto1, hits give low values",1.02
same,normalized growth,"S. cerevisiae deletion strains, locus YMR129W, hits give low values",0.971
same,normalized growth,"S. cerevisiae deletion strains, locus YMR205C, strain PFK2, hits give low values",0.993
same,normalized growth,"S. cerevisiae deletion strains, locus YMR223W, strain ubp8, hits give low values",0.937
same,normalized growth,"S. cerevisiae deletion strains, locus YMR231W, strain pep5, hits give low values",0.98
same,normalized growth,"S. cerevisiae deletion strains, locus YMR263W, strain SAP30, hits give low values",0.976
same,normalized growth,"S. cerevisiae deletion strains, locus YMR307W, strain GAS1, hits give low values",1.09
same,normalized growth,"S. cerevisiae deletion strains, locus YNL067W, strain RPL9B, hits give low values",0.977
same,normalized growth,"S. cerevisiae deletion strains, locus YNL071W, strain lat1, hits give low values",0.913 (active)
same,normalized growth,"S. cerevisiae deletion strains, locus YNL128W, strain TEP1, hits give low values",0.871
same,normalized growth,"S. cerevisiae deletion strains, locus YNL183C, strain NPR1, hits give low values",0.977
same,normalized growth,"S. cerevisiae deletion strains, locus YNL209W, strain ssb2, hits give low values",0.919 (active)
same,normalized growth,"S. cerevisiae deletion strains, locus YNL233W, strain BNI4, hits give low values",0.982
same,normalized growth,"S. cerevisiae deletion strains, locus YNL248C, strain rpa49, hits give low values",0.458 (active)
same,normalized growth,"S. cerevisiae deletion strains, locus YNL250W, strain rad50, hits give low values",0.856 (active)
same,normalized growth,"S. cerevisiae deletion strains, locus YNL271C, strain bni1, hits give low values",0.956
same,normalized growth,"S. cerevisiae deletion strains, locus YNL298W, strain CLA4, hits give low values",0.954
same,normalized growth,"S. cerevisiae deletion strains, locus YNL307C, strain MCK1, hits give low values",1.01
same,normalized growth,"S. cerevisiae deletion strains, locus YNL322C, strain KRE1 (second series), hits give low values",0.793 (active)
same,normalized growth,"S. cerevisiae deletion strains, locus YNR049C, strain mso1, hits give low values",1.02
same,normalized growth,"S. cerevisiae deletion strains, locus YNR052C, strain pop2, hits give low values",0.925
same,normalized growth,"S. cerevisiae deletion strains, locus YOL012C, strain htz1",0.781
same,normalized growth,"S. cerevisiae deletion strains, locus YOL147C, strain pex11, hits give low values",0.981
same,normalized growth,"S. cerevisiae deletion strains, locus YOR001W, strain rrp6, hits give low values",0.732 (active)
same,normalized growth,"S. cerevisiae deletion strains, locus YOR061W, strain CKA2, hits give low values",1
same,normalized growth,"S. cerevisiae deletion strains, locus YOR069W, strain VPS5, hits give low values",0.988
same,normalized growth,"S. cerevisiae deletion strains, locus YOR070C, strain gyp1, hits give low values",0.966
same,normalized growth,"S. cerevisiae deletion strains, locus YOR080W, strain dia2, hits give low values",0.891 (active)
same,normalized growth,"S. cerevisiae deletion strains, locus YOR083W, strain WHI5, hits give low values",0.801 (active)
same,normalized growth,"S. cerevisiae deletion strains, locus YOR106W, strain vam3, hits give low values",0.755 (active)
same,normalized growth,"S. cerevisiae deletion strains, locus YOR136W, strain idh2, hits give low values",0.971
same,normalized growth,"S. cerevisiae deletion strains, locus YOR144C, strain elg1, hits give low values",0.986
same,normalized growth,"S. cerevisiae deletion strains, locus YOR184W, strain ser1, hits give low values",0.994
same,normalized growth,"S. cerevisiae deletion strains, locus YOR231W, strain MKK1, hits give low values",0.991
same,normalized growth,"S. cerevisiae deletion strains, locus YOR265W, strain rbl2, hits give low values",0.952
same,normalized growth,"S. cerevisiae deletion strains, locus YOR270C, strain vph1, hits give low values",0.814
same,normalized growth,"S. cerevisiae deletion strains, locus YOR290C, strain snf2, hits give low values",0.821 (active)
same,normalized growth,"S. cerevisiae deletion strains, locus YOR316C, strain cot1, hits give low values",0.981
same,normalized growth,"S. cerevisiae deletion strains, locus YPL051W, strain arl3, hits give low values",0.863 (active)
same,normalized growth,"S. cerevisiae deletion strains, locus YPL078C, strain atp4, hits give low values",0.858 (active)
same,normalized growth,"S. cerevisiae deletion strains, locus YPL106C, strain sse1, hits give low values",0.748 (active)
same,normalized growth,"S. cerevisiae deletion strains, locus YPL240C, strain hsp82, hits give low values",0.965
same,normalized growth,"S. cerevisiae deletion strains, locus YPL241C, strain CIN2, hits give low values",0.997
same,normalized growth,"S. cerevisiae deletion strains, locus YPL256C, strain CLN2, hits give low values",1.06
same,normalized growth,"S. cerevisiae deletion strains, locus YPR119W, strain clb2, hits give low values",0.99
same,normalized growth,"S. cerevisiae deletion strains, locus YPR141C, strain kar3, hits give low values",1
same,normalized growth,"S. cerevisiae deletion strains, locus YPR163C, strain tif3, hits give low values",0.884 (active)
same,normalized growth,"S. cerevisiae deletion strains, locus YPR167C, strain met16, hits give low values",0.97
same,normalized growth,"S. cerevisiae deletion strains, strain wtn01, hits give low values",0.969
same,normalized growth,"S. cerevisiae strains, strain wild type, hits give low values",1.02
